Hits are enriched below; roughly 32% of the tested compounds scored in any of these assays.
CYP2C19 inhib: human CYP2C19 inhibition; actives 21% (n = 96,000); CYP2C19 Supersomes, luciferin-H EGE luminescence, 30 min; AID 778; inhibition, % at 5 µM; P33261;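 active = CYP2C19 inhibition above a set limit at 5 µM in the primary screen, cut at about 50% in these data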;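 note: plate controls were negative control wells for no effect and 2.5 mM tranylcypromine positive control for full effect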
Target sequence (P33261 whole entry, looked up): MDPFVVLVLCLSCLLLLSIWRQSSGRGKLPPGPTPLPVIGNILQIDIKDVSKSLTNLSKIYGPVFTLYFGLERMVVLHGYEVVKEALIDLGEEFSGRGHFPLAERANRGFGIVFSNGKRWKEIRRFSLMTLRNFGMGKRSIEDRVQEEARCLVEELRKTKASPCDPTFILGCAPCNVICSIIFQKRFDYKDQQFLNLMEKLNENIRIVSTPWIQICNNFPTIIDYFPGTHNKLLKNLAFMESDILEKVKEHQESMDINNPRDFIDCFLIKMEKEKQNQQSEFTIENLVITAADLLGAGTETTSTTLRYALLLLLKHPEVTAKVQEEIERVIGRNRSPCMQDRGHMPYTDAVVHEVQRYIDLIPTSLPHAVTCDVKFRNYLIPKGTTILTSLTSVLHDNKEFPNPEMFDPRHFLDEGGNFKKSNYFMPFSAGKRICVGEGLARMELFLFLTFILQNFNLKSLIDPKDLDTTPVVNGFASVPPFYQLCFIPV
PostGolgi ctrl: yeast control strain growth, post-Golgi counter-screen | efflux-deficient yeast background strain, growth absorbance A615, 16 h | inhibition, % at 10 µM | actives 5% (n = 98,000)
CYP2C9 inhib: blocks human cytochrome P450 2C9; inhibition, % at 5 µM; CYP2C9 Supersomes, luciferin-H conversion, luminescence; P11712; actives 20% (n = 96,000); AID 777;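 active = blocking of liver enzyme CYP2C9 beyond about 50% at 5 µM, limit read from the data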
CYP2C9 act: CYP2C9 (human) activation. recombinant CYP2C9, luciferin-H conversion, luminescence; hits give high values; factor 1 = untreated enzyme, 0 = blocked. activation factor at 5 µM. actives 1.4% (n = 96,000). AID 1024;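 active = activation factor of 2 or more for CYP2C9 at a 5 µM dose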;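 note: 0 = sulfaphenazole-blocked wells and 1 = vehicle-only wells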
PostGolgi yeast: growth inhibition of a yeast mutant, post-Golgi transport screen; post-Golgi transport phenotypic cell assay; inhibition, % at 10 µM; actives 0.9% (n = 98,000); AID 739;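 note: yeast cells grown in 1536-well plates; yeast grown about 18 h at 30C before absorbance read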
CYP2C19 activ: activators of human cytochrome P450 2C19; P33261; recombinant CYP2C19, luciferin-H EGE luminescence; hits give high values; 0 = fully inhibited enzyme, 1 = untreated enzyme; activation factor at 5 µM; 96,000 tested, under 10 active; AID 1025;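 active = activation factor of at least 2 at 5 µM in the primary screen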;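 note: 0 = wells with 2.5 mM tranylcypromine and 1 = vehicle-only wells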
Numbers without * were called inactive; x = not tested or not shown. Cut-off read from the data, not from the text of the source, unless noted: active = inhibition above about 30%; inactive = the rest.

SMILES	CYP2C19 inhib	PostGolgi ctrl	CYP2C9 inhib	CYP2C9 act	PostGolgi yeast	CYP2C19 activ
NC(=O)C1CCN(C(=O)c2cc3ccccn3n2)CC1	-14.3	-2.4	-13.3	1.1	1.6	1.1
Cc1c(NC(=O)C(C)c2ccc(CC(C)C)cc2)c(=O)n(-c2ccccc2)n1C (configuration not stated)	2.3	12.9	31.0	0.7	2.7	1
Cc1ncsc1CCOC(=O)C12CC3CC(CC(C3)C1)C2	17.1	46.4*	13.8	0.9	-2.6	0.8
COc1ccc(CCC(=O)NC2=NCCS2)cc1OC	61.4*	x	-69.4	1.7	x	0.4
Cc1ccc(S(=O)(=O)Cn2nnnc2CN2CCN(C(=O)c3ccco3)CC2)cc1	-5.3	-1.7	3.3	1	14.6	1.1
Oc1ccc(C(=S)N2CCCCC2)cc1Cl	84.7*	18.9	-101.9	2*	-4.5	0.2
N#Cc1ccccc1OCC(=O)OCC(=O)c1ccc2c(c1)NC(=O)CO2	66.9*	-0.4	59.1*	0.4	-8.7	0.3
O=C(CSc1nc2cc3ccccc3cc2[nH]1)Nc1ccc(F)cc1	37.1	54.7*	68.6*	0.3	2.0	0.6
CCC(c1nnnn1CCc1ccccc1)N1CCN(c2ccc(OC)cc2)CC1 (configuration not stated)	29.6	0.1	24.9	0.8	0.7	0.7
CC(C)C1(C)C(=O)N=C2c3ccccc3C(=O)N21 (configuration not stated)	33.1	-0.1	2.5	1	0.8	0.7
COC(=O)c1cn(NC(=O)c2ccc3c(c2)OCO3)c(=O)c2ccccc12	3.1	21.8	15.4	0.8	11.1	1
Cc1cc(NC(=O)CN2CCN(c3ccc(O)cc3)CC2)no1	-0.8	-0.1	-3.1	1	0.5	1
Cc1ccc(-c2noc(CCC(=O)NCCCN3CCN(c4ccc(F)cc4)CC3)n2)cc1	57.4*	7.3	69.5*	0.3	-2.7	0.4
COC(=O)c1oc2c(c1C)C1(CCC2)SCCS1	49.3	14.6	17.4	0.8	-0.3	0.5
Cc1ccc(S(=O)(=O)N2CCOCC2)cc1NC(=O)COC(=O)CSc1ccc(Br)cc1C	41.0	2.7	-34.8	1.3	13.0	0.6
O=C(COc1ccc(S(=O)(=O)NC2CCCCC2)cc1Cl)NCc1cccnc1	49.6	-4.5	97.6*	0	20.0	0.5
COCCN1C(=O)C(CC(=O)Nc2ccc(C(=O)O)cc2)SC1=Nc1ccccc1 (configuration not stated)	-13.6	0.3	2.9	1	27.6	1.1
CCCCOc1ccccc1NC(=O)Cn1c(-c2nonc2N)nc2ccccc21	32.7	9.3	69.7*	0.3	-9.9	0.7
CCc1nnc(NC(=O)c2cccc(S(=O)(=O)N3CCc4ccccc43)c2)s1	6.1	-5.0	12.9	0.9	-4.7	0.9
CN1CCN(c2nc(-c3ccccn3)nc3ccccc23)CC1	-25.8	-1.4	-0.5	1	-4.1	1.3
O=C(CSc1nnc(-c2cccs2)o1)OC1CCCCC1	47.4	11.4	36.6	0.6	5.4	0.5
CCN=C(NCC)SC1CC(=O)N(c2cccc(OC)c2)C1=O (configuration not stated)	78.7*	-1.8	-109.8	2.1*	-2.4	0.2
COc1ccc(NC(=O)CN2CCN(CC(=O)Nc3ccccc3Cl)CC2)cc1Cl	91.3*	1.6	57.1*	0.4	10.6	0.1
Cc1cc(N2CCC(C)CC2)nc2cccc(O)c12	23.3	2.7	-204.7	3*	1.5	0.8
CSc1nc2ccc(NC(=O)C3CC(=O)N(Cc4ccccc4)C3)cc2s1 (configuration not stated)	15.9	12.5	33.2	0.7	-6.5	0.8
SMILES	CYP2C19 inhib	PostGolgi ctrl	CYP2C9 inhib	CYP2C9 act	PostGolgi yeast	CYP2C19 activ
CCC(=O)Nc1ccc2oc(-c3cccc(C)c3)nc2c1	83.4*	13.1	-22.8	1.2	1.4	0.2
Cc1noc(NS(=O)(=O)c2ccc(NC(=O)Nc3ccc(Cl)c(Cl)c3)cc2)c1C	-19.3	3.6	-20.3	1.2	0.3	1.2
CCn1c2ccccc2c2cc(N=C3SC(CC(=O)Nc4ccccc4OC)C(=O)N3C)ccc21 (configuration not stated)	37.5	21.3	87.1*	0.1	-3.1	0.6
CCN1c2ccccc2-c2nc3ccccc3n2C1c1ccccn1 (configuration not stated)	10.3	40.2*	34.1	0.7	-8.8	0.9
CCOC(=O)C1CCCN(C(=O)c2ccc(OCC)cc2)C1 (configuration not stated)	37.8	7.2	6.2	0.9	-3.0	0.6
c1ccc(-c2nnc(CSc3nnc(-c4ccncc4)n3Cc3ccco3)o2)cc1	67.1*	-2.4	70.6*	0.3	14.5	0.3
Cc1ccc2c(CN3C(=O)NC(C)(c4ccc5c(c4)OCO5)C3=O)cc(=O)oc2c1 (configuration not stated)	92.3*	15.3	98.3*	0	0.8	0.1
Cc1ccc(NC(=O)CSc2nnc(-c3ccncc3)n2C)cc1C	42.4	10.4	42.2	0.6	-1.4	0.6
Cc1ccc(CNC(=O)CCC(=O)c2cccs2)cc1	85.1*	3.5	-34.9	1.3	0.7	0.1
Cc1nc(NS(=O)(=O)c2ccccc2)sc1NC(=O)OCCN(C)C	-4.1	11.7	14.7	0.9	-6.2	1
O=C1CC(Nc2ccc(N3CCOCC3)cc2)C(=O)N1c1ccccc1 (configuration not stated)	21.6	-10.3	-6.7	1.1	13.3	0.8
Cc1cccc(N2CC(C(=O)Nc3ccc4c(c3)OCO4)CC2=O)c1C (configuration not stated)	2.5	-2.3	1.1	1	-2.2	1
O=C(Cn1cc(C(=O)c2cccs2)c2ccccc21)NC1CCCCC1	54.7*	8.9	71.8*	0.3	0.3	0.5
O=C(c1ccc(Br)o1)N1CCN(c2ccccn2)CC1	90.0*	19.9	77.2*	0.2	-9.0	0.1
CC1(C)CC(=O)C=C(NCCN2CCN(C(=O)Nc3ccccc3)CC2)C1	-2.5	3.0	-9.0	1.1	19.5	1
COC(=O)C1CCN(C(=O)Cc2ccc(C)cc2)CC1	27.6	4.5	-2.9	1	16.2	0.7
CCOC(=O)CSc1snnc1-c1ccccc1	37.6	12.4	24.5	0.8	9.2	0.6
CCc1cc2c(=O)c(-n3cnc4ccccc43)coc2cc1O	34.1	-8.8	-15.0	1.1	-0.2	0.7
O=C(COc1ccc2ccccc2c1CN1CCOCC1)N1CCc2ccccc21	26.1	-0.7	24.0	0.8	8.7	0.7
CCn1cc(C(=O)Nc2ccc(OC)c(OC)c2)c2cc(OC)c(OC)cc2c1=O	1.5	-1.2	9.2	0.9	-2.2	1
